# Data from the supplement of paper PMC12669032.
# A number with no mark means an inactive call.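 How the source made its calls: active = AUC reduced over 20% with Padj below 0.05 in at least 2 of 3 replicates; inactive = otherwise.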
# Tests used:
# Experiment in all cases: growth AUC relative to DMSO control (median of replicates) (fraction); higher = more growth (less inhibition), active = hit call of the paper
# Conditions in all cases: 20 µM; 24 h
# Akkermansia muciniphila = tested on: Akkermansia muciniphila
# Outline: (§1)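 Area under the growth curve was normalised to the plate median of solvent-only wells, or to row and column medians on the industrial chemical plate. Growth curves came from anaerobic gut bacterial monocultures in mGAM at 37 °C, seeded at OD600 0.05 with 20 µM compound (1% DMSO), and read at OD600 hourly for 24 h with the minimum OD set to 0. The value is the median of three biological replicates grown on separate days.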
# Bacteroides caccae = tested on: Bacteroides caccae
# Outline: as §1
# Bacteroides clarus = tested on: Bacteroides clarus
# Outline: as §1
# Bacteroides dorei = tested on: Bacteroides dorei
# Outline: as §1
# Bacteroides stercoris = tested on: Bacteroides stercoris
# Outline: as §1
# [1] = tested on: Bacteroides thetaiotaomicron
# Outline: as §1
# Bacteroides uniformis = tested on: Bacteroides uniformis
# Outline: as §1
# [2] = tested on: Bifidobacterium longum subsp. longum
# Outline: as §1
# Clostridium difficile = tested on: Clostridium difficile
# Outline: as §1
# Collinsella aerofaciens = tested on: Collinsella aerofaciens
# Outline: as §1
# Coprococcus comes = tested on: Coprococcus comes
# Outline: as §1
# Escherichia coli ED1a = tested on: Escherichia coli ED1a
# Outline: as §1
# Escherichia coli IAI1 = tested on: Escherichia coli IAI1
# Outline: as §1
# Eubacterium rectale = tested on: Eubacterium rectale
# Outline: as §1
# [3] = tested on: Fusobacterium nucleatum subsp. animalis
# Outline: as §1
# Lactobacillus gasseri = tested on: Lactobacillus gasseri
# Outline: as §1
# Lactobacillus paracasei = tested on: Lactobacillus paracasei
# Outline: as §1
# Odoribacter splanchnicus = tested on: Odoribacter splanchnicus
# Outline: as §1
# [4] = tested on: Parabacteroides distasonis
# Outline: as §1
# Parabacteroides merdae = tested on: Parabacteroides merdae
# Outline: as §1
Compound,growth AUC (Akkermansia muciniphila),growth AUC (Bacteroides caccae),growth AUC (Bacteroides clarus),growth AUC (Bacteroides dorei),growth AUC (Bacteroides stercoris),growth AUC [1],growth AUC (Bacteroides uniformis),growth AUC [2],growth AUC (Clostridium difficile),growth AUC (Collinsella aerofaciens),growth AUC (Coprococcus comes),growth AUC (Escherichia coli ED1a),growth AUC (Escherichia coli IAI1),growth AUC (Eubacterium rectale),growth AUC [3],growth AUC (Lactobacillus gasseri),growth AUC (Lactobacillus paracasei),growth AUC (Odoribacter splanchnicus),growth AUC [4],growth AUC (Parabacteroides merdae)
COCC(=O)N(c1c(C)cccc1C)[C@@H](C)C(=O)OC,1.19,0.953,0.968,0.922,1,1.04,0.981,1.04,1.04,0.973,1.04,1.01,1,1.09,1.1,0.893,1.01,0.996,0.796,0.996
CC(C)=NOCCOC(=O)[C@@H](C)Oc1ccc(Oc2cnc3cc(Cl)ccc3n2)cc1,0.861,0.965,1,0.958,0.876,0.937,0.899,0.924,0.981,0.954,0.94,1.01,1.01,0.957,0.864,1.04,0.974,0.931,0.983,0.955
CC(C)(O)C(Cl)(Cl)Cl.CC(C)(O)C(Cl)(Cl)Cl.O,1.08,1.01,1,0.973,1.12,1.05,1.02,0.917,1.03,0.999,1.04,1.01,1.02,0.942,1.1,1.06,1.02,0.967,1.05,0.987
Fc1ccc(C2(Cn3cncn3)OC2c2ccccc2Cl)cc1 (stereo not given),0.955,1.01,0.93,0.956,1.02,0.941,0.953,0.935,0.995,0.99,0.969,1.02,1.01,0.72 (active),0.95,0.996,0.942,0.864,0.968,0.933
COC(=O)NS(=O)(=O)c1ccc(N)cc1,1,0.901,0.995,0.916,0.959,0.948,0.867,1.03,0.913,0.876,1.01,0.972,0.975,1.28,0.939,0.848,0.903,1.1,1.08,0.774 (active)
Clc1ccc(Cl)cc1,1.01,0.991,0.989,0.899,1.08,1.01,1.01,1.07,0.987,0.972,0.985,1,1,1.05,1.1,0.981,0.936,1.03,0.999,1.02
CC(C)[C@@H](Nc1ccc(C(F)(F)F)cc1Cl)C(=O)OC(C#N)c1cccc(Oc2ccccc2)c1 (stereo not given in full),1.09,1.02,1.04,1.04,1.01,0.994,1.01,1.02,1.04,0.933,0.988,1,1.05,1.04,1.06,1.02,1.04,1.05,1.09,1.03
Fc1ccc(Oc2ccnc3cc(Cl)cc(Cl)c23)cc1,0.94,0.899,0.918,1.05,0.806,0.887,0.875,0.905,1.08,0.967,0.969,0.977,0.97,0.845,0.921,0.984,0.672,1,0.966,0.876
O=C1C[C@@H]2OCC=C3CN4CC[C@]56c7ccccc7N1[C@H]5[C@H]2[C@H]3C[C@H]46,0.985,0.968,0.998,0.93,0.898,0.964,1.01,1.09,0.972,0.942,0.984,0.973,0.985,1,0.909,0.928,1.09,1.08,0.988,0.967
